Measurements from PubChem BioAssay (NCI).
Compounds without any hit were thinned out: in the full panel of roughly 83,000, 20% have a hit.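 Step 1: grow cells in 96-well plates. Step 2: add test compound at a single concentration. Step 3: incubate 48 h. Step 4: record percent growth.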 The source made the active and inactive calls. Rule for the calls: active = growth percent below 10; inactive = the rest.

System: 786-0 renal
Assay: NCI-60 one-dose screen, 48 h (100 = growth as untreated, 0 = no growth, -100 = all killed)
Conditions: 10 µM unless noted

| Compound | growth |
| --- | --- |
| O=C(c1ccccc1)c1ccc2nc(-c3ccc(F)cc3)[nH]c2c1 | 39% (inactive) |
| CC1(C)CC[C@]2(C(=O)O)CC[C@]3(C)C(=CCC4[C@@]5(C)C[C@@H](O)[C@@H]6OC(c7ccc(F)cc7)OC[C@@]6(C)C5CC[C@]43C)C2C1 (some centres undefined) | 39.6% (inactive) |
| N/C(=N\c1nc2ccccc2s1)NC(=O)Nc1ccc(Cl)cc1Cl | -78.6% (active) |
| CCCCSc1nc(Nc2ccc(S(N)(=O)=O)cc2)c(C#N)c(-c2cc(OC)c(OC)c(OC)c2)n1 | 57.1% (inactive) |
| O=C(COc1ccc2c(c1)CCCC(=O)N2)NCc1ccccc1 | 101% (inactive) |
| Nc1nc(-c2ccccc2)c(N=Nc2ccc([N+](=O)[O-])cc2Cl)s1 | 94.9% (inactive) |
| CC1(C)CC[C@]2(C(=O)O)CC[C@]3(C)C(=CCC4[C@@]5(C)C[C@@H](O)[C@@H]6OC(c7cccc(Br)c7)OC[C@@]6(C)C5CC[C@]43C)C2C1 (some centres undefined) | 52.7% (inactive) |
| C#CCOc1ccc(/C=N/Nc2nc(-c3cc4cc(OC)ccc4oc3=O)cs2)cc1OC | 74.2% (inactive) |
| N#Cc1c(NCc2ccccc2)n[nH]c1Nc1ccccc1 | 63.3% (inactive) |
| COc1cc2oc(-c3cccc(C(=O)Nc4ccc(Cl)cc4)c3)cc(=O)c2c(OCC(=O)N[C@@H](Cc2ccccc2)C(=O)O)c1OC | 102% (inactive) |
| Cn1cc(-c2cc3nc(-c4c[nH]c5ccc(Cl)cc45)cc(N)n3n2)c2ccccc21 | -89% (active) |
| C#C[C@]1(O)CC[C@H]2[C@@H]3CC=C4c5sc(-c6ccc([N+](=O)[O-])cc6)nc5CC[C@]4(C)[C@H]3CC[C@@]21C | 18.3% (inactive) |
| O=C(CSc1nc2ccccc2c(=O)[nH]1)NCCN1CCCCC1 | 102% (inactive) |
| C#CCOc1cc(N(CC)CC)ccc1C(C(=O)NC(C)(C)C)N(C(=O)C1CCc2cc(F)ccc2O1)c1ccc(F)c(Cl)c1 (centres undefined) | 58.7% (inactive) |
| O=c1oc2ccccc2cc1-c1csc(N2N=C(c3ccccc3)CC2c2ccc(N3CCOCC3)cc2)n1 (centres undefined) | 118% (inactive) |
| Cn1cc(-c2cc(N)n3nc(-c4cn(C)c5ncccc45)cc3n2)c2cccnc21 | 81.9% (inactive) |
| COc1ccc(-c2ccnc(SCc3cc4cc(OC)ccc4[nH]c3=O)n2)cc1 | 44.1% (inactive) |

| Compound | growth |
| --- | --- |
| CCOc1ccc(-c2c(C#N)c(-c3ccc(Cl)cc3)nc3n[nH]c(-c4ccc(Cl)cc4)c23)cc1OC | 65.3% (inactive) |
| CN(C)c1ccnc(NCCCSC(c2ccccc2)(c2ccccc2)c2ccccc2)c1 | 8.23% (active) |
| O=C(Cn1c(/C=C/c2ccccc2)nc2ccccc2c1=O)Nc1ccccc1 | 1.52% (active) |
| O=C(O)c1cccc(-c2ccc(/C=N/NC(=O)c3[nH]c4ccc(Br)cc4c3-c3ccccc3)s2)c1 | 50.9% (inactive) |
| C#CCOc1cc(N(CC)CC)ccc1C(C(=O)NC(C)(C)C)N(C(=O)C1CCc2cc(F)ccc2O1)c1cc(C)cc(C)c1 (centres undefined) | 36.3% (inactive) |
| COc1cc2c(c(OC)c1OC)C(=O)CC(c1cccc(NC(=O)c3cc(NC(=O)[C@@H](N)CO)ccc3C)c1)O2 (some centres undefined) | 107% (inactive) |
| C#CCOc1ccc(/C=N/Nc2nc(-c3ccc(F)cc3)cs2)cc1OC | 84.4% (inactive) |
| Cc1cc2c(cc1Cl)C(=O)/C(=C/c1ccc(F)cc1)O2 | 89.8% (inactive) |
| Cn1cc(-c2cc3nc(-c4cn(C)c5ncccc45)cc(N)n3n2)c2cc(Cl)ccc21 | -90.4% (active) |
| COc1ccc2[nH]cc(-c3cc(N)n4nc(-c5cn(C)c6ccccc56)cc4n3)c2c1 | -87.6% (active) |
| COc1ccc(Cc2nn(CC(=O)N/N=C/c3ccc(F)cc3)c(=O)c3c(C)noc23)cc1 | -20.9% (active) |
| Cc1ccc(NCC(=O)Cn2cc(COc3ccc(C=Nc4cnc5ccccc5c4)cc3)nn2)cc1 | 107% (inactive) |
| Cc1cccc(NC(=O)CN2CCN(c3ncnc4c3cnn4-c3ccccc3)CC2)c1 | 98.1% (inactive) |
| Cn1cc(-c2nc(N)nnc2-c2c[nH]c3ccc(F)cc23)c2cc(Br)cnc21 | 5.54% (active) |
| COc1ccc2[nH]cc(-c3nnc(N)nc3-c3cn(C)c4ncc(Br)cc34)c2c1 | 52.5% (inactive) |
| COc1ccc(NC(=O)[C@H](C)N)cc1C(=O)Nc1cccc(C2CC(=O)c3c(cc(OC)c(OC)c3OC)O2)c1 (some centres undefined) | 91.1% (inactive) |
| CC1(C)CC[C@]2(C(=O)O)CC[C@]3(C)C(=CCC4[C@@]5(C)C[C@@H](O)[C@@H]6OC(c7ccco7)OC[C@@]6(C)C5CC[C@]43C)C2C1 (some centres undefined) | 42.7% (inactive) |
